The values below come from PubChem BioAssay.

Several values for one entry are separate records, joined by “and”; a condition that tells them apart may be missing. Equal values may be shown once. Results filed as inconclusive are left out. Activity calls are given as the source filed them. Unless noted, no stated cut-off is given here; in the data, active means parasite load remaining mostly below about 12% (no sharp cut-off); inactive means mostly above about 10%.

Test [1] in a line: P. berghei load reduction in hepatocytes – cell-based, HepG2, luciferase luminescence, HepG2 viability, primary screen (AID 624349).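 Further: 100% = mean of DMSO negative control wells on the same plate.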 The following applies: P. berghei liver stage in HepG2, luciferase luminescence, concentration not given here; parasite load remaining: stronger effect = lower value; viability: measured here: HepG2 viability without parasites.
Test [2] can be described thus: EMT-state selective cytotoxicity in co-culture – imaging, PC-3E GFP, TEM4-18 mCherry, primary screen (AID 1345086;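 active means compounds killing one labelled cell type while sparing the other, by normalised counts and ratio limits, not self-fluorescent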;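 on all read-outs here: cells exposed to compound for 72 h before imaging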;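 on red/green cell ratio (normalised): normalised mesenchymal count divided by normalised epithelial count so high means epithelial killing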). The conditions noted are these: PC-3E GFP / TEM4-18 mCherry co-culture, imaging cell counts, at 1 µM; for red/green cell ratio (normalised): actives lie on both sides, counts scaled to control wells, 1 = unselective.
A short description of test [3]: viability loss with induced miR-34 in A549 – imaging, A549 dox-inducible miR-34, nuclei and caspase counts, primary screen (AID 1347080;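 active means compounds whose cell count with miR-34 switched on is under 0.7 times the count with it off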). The following applies: A549 miR-34 inducible, Hoechst nuclei count, 48 h.
The target in test [4] is ATP-dependent translocase ABCB1 (Homo sapiens) (UniProt P08183). The test is described as follows: P-glycoprotein substrate transport blockade – cell-based (AID 377; in the data active means fluorescence slope change above about 50%). The following applies: MDR1-expressing cells, fluorescent substrate accumulation slope; stronger effect = higher value; concentration not given here.
Sequence of ATP-dependent translocase ABCB1 (Homo sapiens) (P08183 whole entry, looked up): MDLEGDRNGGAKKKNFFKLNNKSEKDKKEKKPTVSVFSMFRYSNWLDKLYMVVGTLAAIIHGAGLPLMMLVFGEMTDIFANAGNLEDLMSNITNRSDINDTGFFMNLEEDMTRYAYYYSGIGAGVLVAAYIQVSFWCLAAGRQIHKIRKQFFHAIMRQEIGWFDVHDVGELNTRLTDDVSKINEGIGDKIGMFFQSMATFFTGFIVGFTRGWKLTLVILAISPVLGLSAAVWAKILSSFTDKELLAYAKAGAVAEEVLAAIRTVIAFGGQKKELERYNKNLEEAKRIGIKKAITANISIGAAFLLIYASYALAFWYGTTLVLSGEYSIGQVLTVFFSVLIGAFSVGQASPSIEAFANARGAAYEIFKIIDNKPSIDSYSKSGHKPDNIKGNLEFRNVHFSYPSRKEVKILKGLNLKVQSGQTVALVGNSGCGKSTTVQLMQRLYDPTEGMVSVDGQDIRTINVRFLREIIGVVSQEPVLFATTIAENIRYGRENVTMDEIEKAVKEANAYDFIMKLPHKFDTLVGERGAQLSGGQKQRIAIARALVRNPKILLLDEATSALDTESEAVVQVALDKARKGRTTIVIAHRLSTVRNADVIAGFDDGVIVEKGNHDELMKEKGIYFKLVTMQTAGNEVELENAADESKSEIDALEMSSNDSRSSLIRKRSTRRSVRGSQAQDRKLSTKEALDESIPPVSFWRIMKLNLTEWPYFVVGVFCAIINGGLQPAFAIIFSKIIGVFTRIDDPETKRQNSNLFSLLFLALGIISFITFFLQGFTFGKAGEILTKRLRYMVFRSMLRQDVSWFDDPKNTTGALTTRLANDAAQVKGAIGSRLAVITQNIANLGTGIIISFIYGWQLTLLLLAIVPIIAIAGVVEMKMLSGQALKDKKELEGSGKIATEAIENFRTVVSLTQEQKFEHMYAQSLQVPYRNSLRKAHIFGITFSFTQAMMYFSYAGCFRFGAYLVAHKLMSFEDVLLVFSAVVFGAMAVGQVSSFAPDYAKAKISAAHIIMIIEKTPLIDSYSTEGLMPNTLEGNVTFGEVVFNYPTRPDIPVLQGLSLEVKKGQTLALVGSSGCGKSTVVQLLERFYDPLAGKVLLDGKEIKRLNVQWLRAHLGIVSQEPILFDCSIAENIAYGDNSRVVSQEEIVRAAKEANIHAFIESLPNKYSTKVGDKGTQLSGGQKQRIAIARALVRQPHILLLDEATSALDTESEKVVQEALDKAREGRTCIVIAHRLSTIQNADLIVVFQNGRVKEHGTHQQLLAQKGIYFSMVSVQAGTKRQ
Test [5] in a line: antimalarial activity against Dd2 strain (AID 2302;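 active means growth inhibition above 50% at the single 2 µM test dose, taken to imply half-maximal potency below 2 µM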;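 further: 0% = DMSO untreated growth and 100% = chloroquine plus artemisinin killed control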). The following applies: P. falciparum Dd2 in RBCs, LDH growth readout, 72 h; at 2 µM; stronger effect = higher value.
Test [6] can be described thus: human hepatoma cell viability loss – ATP luminescence, cytotoxicity control for P. falciparum antimalarial project, primary screen (AID 2303;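 active means inhibition above 50%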;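 further: 0% = DMSO wells and 100% = digitonin-killed cells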). The conditions noted are these: HepG2 viability, 24-48 h, at 10 µM, stronger effect = higher value.
The target of test [7] is L-lactate dehydrogenase (Plasmodium falciparum (isolate CDC / Honduras)) (UniProt Q27743). The test is described as follows: PfLDH activity inhibition – cell lysate, 3D7 strain, counter-screen for P. falciparum growth inhibition project (AID 2304; call rule not given here;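 further: 0% = vehicle and 100% = reference inhibitor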). The conditions noted are these: P. falciparum 3D7 crude extract, LDH APAD/NBT absorbance; at 2 µM; stronger effect = higher value. In general terms: A counterscreen serves to expose hits that act by an unwanted route or on another target.
Sequence of L-lactate dehydrogenase (Plasmodium falciparum (isolate CDC / Honduras)) (Q27743 whole entry, looked up): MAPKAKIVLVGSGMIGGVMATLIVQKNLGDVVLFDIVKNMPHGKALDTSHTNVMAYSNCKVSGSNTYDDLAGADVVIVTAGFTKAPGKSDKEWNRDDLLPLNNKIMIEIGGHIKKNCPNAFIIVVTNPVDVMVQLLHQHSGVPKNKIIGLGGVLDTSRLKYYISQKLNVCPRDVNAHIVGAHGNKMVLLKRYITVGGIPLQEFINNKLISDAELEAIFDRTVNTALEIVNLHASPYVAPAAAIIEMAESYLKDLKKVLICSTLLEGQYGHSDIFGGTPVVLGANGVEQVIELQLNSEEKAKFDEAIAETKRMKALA

The nature of test [8]: inhibition of 3D7 malaria parasite growth – strain 3D7 (AID 2306; call rule not given here;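 further: 0% = DMSO wells and 100% = chloroquine plus artemisinin control wells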). The following applies: P. falciparum 3D7 erythrocytic growth, LDH absorbance, 72 h; at 2 µM; stronger effect = higher value.
Test [9] in a line: compounds altering viability of human ES cells (AID 493140; call rule not given here;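 further: cells exposed to compounds for four days before counting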). The following applies: human embryonic stem cell survival screen; stronger effect = higher value.
A short description of test [10]: MELAS cybrid and Rieske KO viability enhancers – cell-based, MELAS cybrids, Rieske KO mouse fibroblasts, CellTiter-Glo, primary screen (AID 1508586;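 active means mean z-score across replicates of 1.96 or higher in either the MELAS or the Rieske mutant cell line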;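 further: z relative to plate mean and SD of compound and empty wells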). The following applies: low glucose. On the technique in general: In ATP-based viability assays light output follows the ATP content of the culture.
Test [11] concerns the target NAD(+) hydrolase SARM1 (Homo sapiens) (UniProt Q6SZW1). The test is described as follows: blocking NAD cleavage by SARM1 SAM-TIR – cell lysate, NAD-Glo luminescence (AID 1508614;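 active means compound whose remaining NAD level is above about 45 nM, limit read from the data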). The conditions noted are these: SAM-TIR HEK293T lysate NADase, at 1 µM, stronger effect = higher value.
Test [12] deals with Mitogen-activated protein kinase 7 (Homo sapiens) (UniProt Q13164). The test is described as follows: Gal4-ERK5 driven luciferase induction – cell-based, HTS, primary screen (AID 1508626;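 active means luciferase signal above three times the same-plate solvent-only control wells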;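 further: luciferase driven by Gal4-ERK5 fusion binding five Gal4 sites before minimal TATA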). The conditions noted are these: HeLa Gal4-ERK5 transactivation, 18 h, at 5 µM, stronger effect = higher value.
Sequence of Mitogen-activated protein kinase 7 (Homo sapiens) (Q13164 whole entry, looked up, the tested form may be a part): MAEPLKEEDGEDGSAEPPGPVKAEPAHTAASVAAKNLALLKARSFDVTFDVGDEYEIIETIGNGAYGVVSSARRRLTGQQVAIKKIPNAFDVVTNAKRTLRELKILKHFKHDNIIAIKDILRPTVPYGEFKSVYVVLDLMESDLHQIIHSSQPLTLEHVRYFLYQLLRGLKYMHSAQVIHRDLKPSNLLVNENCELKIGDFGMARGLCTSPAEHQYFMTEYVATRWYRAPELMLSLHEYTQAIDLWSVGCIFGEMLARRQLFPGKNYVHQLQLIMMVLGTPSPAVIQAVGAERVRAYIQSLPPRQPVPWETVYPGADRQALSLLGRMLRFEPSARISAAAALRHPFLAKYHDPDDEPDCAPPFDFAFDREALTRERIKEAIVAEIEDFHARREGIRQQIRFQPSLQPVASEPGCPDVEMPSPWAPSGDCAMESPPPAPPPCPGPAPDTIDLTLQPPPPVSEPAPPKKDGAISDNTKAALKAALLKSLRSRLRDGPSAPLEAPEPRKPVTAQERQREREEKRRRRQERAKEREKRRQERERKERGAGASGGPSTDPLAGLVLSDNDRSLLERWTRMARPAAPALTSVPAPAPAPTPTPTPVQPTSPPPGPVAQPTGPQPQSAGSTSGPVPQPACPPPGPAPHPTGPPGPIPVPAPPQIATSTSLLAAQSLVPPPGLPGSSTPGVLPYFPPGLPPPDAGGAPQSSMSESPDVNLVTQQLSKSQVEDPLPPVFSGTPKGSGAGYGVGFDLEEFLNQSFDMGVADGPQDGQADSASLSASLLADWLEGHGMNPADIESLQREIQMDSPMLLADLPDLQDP
Test [13] in a line: galactose survival enhancers in mitochondrial complex I cybrids – cell-based, galactose medium, ATP luminescence, primary screen (AID 1645843;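 active means z-score of at least 1.8 in each of two replicates, scored against plate mean and spread of sample wells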;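 further: positive z means more ATP and so rescue of galactose-driven cybrid death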). The conditions noted are these: complex I mutant cybrid cells, 72 h, stronger effect = higher value.
[14] abbreviates: measured here: epithelial PC-3E GFP cell survival.
The mark [15] stands for this setting: measured here: mesenchymal TEM4-18 mCherry cell survival.
Setting [16] is: stronger effect = lower value, cell number ratio, induced over uninduced.
[17] abbreviates: measured here: relative caspase fold change +Dox/-Dox.
The mark [18] stands for this setting: measured here: total cells with miR-34 induction, stronger effect = lower value.
Setting [19] is: measured here: total cells without miR-34 induction.

Usually viability stands for a read-out of living cells in per cent, often relative to untreated cells. Usually inhibition stands for the drop in the measured response relative to a control, in per cent.

Sequence of NAD(+) hydrolase SARM1 (Homo sapiens) (Q6SZW1 whole entry, looked up, the tested form may be a part): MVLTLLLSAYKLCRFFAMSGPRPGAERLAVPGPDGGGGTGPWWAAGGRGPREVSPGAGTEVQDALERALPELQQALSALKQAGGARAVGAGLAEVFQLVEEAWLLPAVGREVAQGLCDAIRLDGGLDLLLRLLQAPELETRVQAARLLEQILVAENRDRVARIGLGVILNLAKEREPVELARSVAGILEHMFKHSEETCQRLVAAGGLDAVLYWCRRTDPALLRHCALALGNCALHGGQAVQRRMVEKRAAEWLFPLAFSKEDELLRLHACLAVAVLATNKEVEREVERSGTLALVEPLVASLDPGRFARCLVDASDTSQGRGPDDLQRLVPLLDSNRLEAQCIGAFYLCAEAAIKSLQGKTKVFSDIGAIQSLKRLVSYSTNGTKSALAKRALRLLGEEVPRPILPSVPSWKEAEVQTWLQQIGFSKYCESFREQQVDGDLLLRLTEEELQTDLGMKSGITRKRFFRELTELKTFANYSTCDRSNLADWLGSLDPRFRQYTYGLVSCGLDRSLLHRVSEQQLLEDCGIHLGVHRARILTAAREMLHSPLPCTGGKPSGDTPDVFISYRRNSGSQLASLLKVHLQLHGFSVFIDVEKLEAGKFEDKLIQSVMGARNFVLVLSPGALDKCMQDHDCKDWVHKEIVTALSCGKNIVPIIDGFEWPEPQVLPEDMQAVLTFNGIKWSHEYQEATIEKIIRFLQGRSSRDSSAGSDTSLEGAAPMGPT

Take `CC(=O)O[C@]1(C(C)=O)CCC2C3C=C(C)C4=CC(=O)CCC4(C)C3CCC21C` (some centres undefined): in test [1], the parasite load remaining was 94.3% (inactive) and 19.1% (inactive). Moreover, in test [1], the viability is 74.8% and 83.8%. In addition, the red/green cell ratio (normalised) in [2] is 0.94 (inactive). In addition, the values for the normalised cell number in test [2] (setting [14]) and in test [2] (setting [15]) were 1.18 and 1.11, respectively. The values for the fold change in [3] (setting [16]) and in test [3] (setting [17]) were 0.897 (inactive) and 2.81, respectively. The cell count in test [3] (setting [18]) came out at 9250; in [3] (setting [19]) it was 10300.
Turning to `C#C[C@]1(OC(C)=O)CCC2C3CCC4=C/C(=N/O)CCC4C3CC[C@@]21CC` (some centres undefined), in test [1], the parasite load remaining was 66.7% (inactive). For the same compound, in [1], the viability worked out at 100%. Besides, the red/green cell ratio (normalised) in test [2] is 0.75 (inactive). Moreover, the results for the normalised cell number in test [2] (setting [14]) and in test [2] (setting [15]) were 1.02 and 0.76, respectively. Besides, the fold change is 0.914 (inactive) in test [3] (setting [16]) and 2.93 in test [3] (setting [17]). For the same compound, the figures for the cell count in [3] (setting [18]) and in test [3] (setting [19]) were 11600 and 12700, respectively.
`CN(Cc1cnc2nc(N)nc(N)c2n1)c1ccc(C(=O)NC(CCC(=O)O)C(=O)O)cc1` (centres undefined): in test [4], the fluorescence slope change is -5.4% (inactive). The values for the growth inhibition in test [5] and in test [8] were 66% (active) and 91% (active), respectively. In addition, the inhibition is 65% (active) in [6] and -1% (inactive) in [7]. In addition, the survival in test [9] was 10.7 (inactive). Besides, the red/green cell ratio (normalised) in [2] is 0.89 (inactive). Also, the figures for the normalised cell number in test [2] (setting [14]) and in test [2] (setting [15]) were 1.15 and 1.02, respectively. Also, the z-score in [10] (MELAS cybrid survival, CellTiter-Glo 48 h, stronger effect = higher value) is -0.53 (inactive) and 1.15 (inactive); in test [10] (Rieske KO mouse fibroblast survival, CellTiter-Glo 72 h), 0.183 and -0.283; in test [13], -1.2 (inactive). In [11], the remaining NAD was 10 nM (inactive). For the same compound, the luciferase signal in [12] was 32 AU (inactive).
As to `COc1cc([C@@H]2c3cc4c(cc3C(OC3O[C@@H]5COC(C)O[C@H]5[C@H](O)[C@H]3O)C3COC(=O)[C@@H]32)OCO4)cc(OC)c1O` (some centres undefined), the parasite load remaining in [1] is 116% (inactive) and 63.3% (inactive). Further, in test [1], the viability was 71.1% and 87.6%. In [2], the red/green cell ratio (normalised) was 0.85 (inactive). Also, the normalised cell number was 0.36 in test [2] (setting [14]) and 0.31 in test [2] (setting [15]). In addition, the figures for the fold change in test [3] (setting [16]) and in test [3] (setting [17]) were 0.832 (inactive) and 1.86, respectively. Further, the cell count is 3220 in test [3] (setting [18]) and 3870 in test [3] (setting [19]).
As to `CCCC[C@@H](CC)COC(=O)c1ccccc1O`, the parasite load remaining in [1] is 49.2% (inactive). For the same compound, the viability in test [1] was found to be 118%. Moreover, the red/green cell ratio (normalised) in test [2] was 0.88 (inactive). Further, the normalised cell number came to 1.19 in [2] (setting [14]) and 1.04 in test [2] (setting [15]). The figures for the fold change in test [3] (setting [16]) and in test [3] (setting [17]) were 0.858 (inactive) and 1.6, respectively. For the same compound, the cell count in test [3] (setting [18]) was 11400; in test [3] (setting [19]), 13300.
On to `O=C(OC[C@H]1O[C@H](OC(=O)c2cc(O)c(O)c(OC(=O)c3cc(O)c(O)c(O)c3)c2)[C@H](OC(=O)c2cc(O)c(O)c(OC(=O)c3cc(O)c(O)c(O)c3)c2)[C@@H](OC(=O)c2cc(O)c(O)c(OC(=O)c3cc(O)c(O)c(O)c3)c2)[C@@H]1OC(=O)c1cc(O)c(O)c(OC(=O)c2cc(O)c(O)c(O)c2)c1)c1cc(O)c(O)c(OC(=O)c2cc(O)c(O)c(O)c2)c1`, for which the parasite load remaining in [1] was 58.2% (inactive) and 73.8% (inactive). Further, in [1], the viability was 119% and 101%. The red/green cell ratio (normalised) in test [2] was 1.23 (inactive). Besides, the normalised cell number in test [2] (setting [14]) stood at 1.24; in test [2] (setting [15]), 1.52. Besides, the results for the fold change in test [3] (setting [16]) and in [3] (setting [17]) were 0.602 (active) and 1.46, respectively. The cell count stood at 4260 in test [3] (setting [18]) and 7070 in test [3] (setting [19]).
